Anthrax LF inh2: anthrax lethal factor protease inhibition; AID 588501; inhibition, % at 10 µM; P15917; 360,000 tested, 0.12% active; multiplex microsphere protease cleavage assay, LF; further: plate controls were buffer without enzyme for full effect and enzyme alone for no effect
MazF activator: MazEF (E. coli) toxin RNase activation | P0AE70 | FAM/BHQ RNA-DNA oligo cleavage fluorescence, 5 h | activation, % at 20 µM | 350,000 tested, 0.32% active; in the data active means activation above about 50%
Target sequence (P0AE70 whole entry, looked up): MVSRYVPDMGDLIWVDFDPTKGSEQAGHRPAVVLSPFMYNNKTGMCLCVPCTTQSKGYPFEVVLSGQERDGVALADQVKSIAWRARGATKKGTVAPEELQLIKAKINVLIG
BoNT F protease: blocks Botulinum neurotoxin F light chain protease. inhibition, % at 10 µM. 360,000 tested, 0.22% active. Multiplex microsphere protease cleavage assay, flow cytometry; in the data active means inhibition above about 35%, passing the limit was not always enough; inconclusive means no clear call, values can overlap the other calls; further: plate controls were buffer without enzyme for full effect and enzyme alone for no effect
Bead autofluor: flagged as autofluorescent in microsphere protease counterscreen; 360,000 tested, 3.1% active; fluorescence intensity (no concentration beside the values); compound autofluorescence counterscreen, microsphere flow cytometry; stronger effect = higher value; in the data active means fluorescence intensity above about 16000; inconclusive means no clear call, values can overlap the other calls
BoNT A protease: BoNT A light chain protease inhibition; 360,000 tested, 0.17% active; multiplex microsphere protease substrate cleavage, flow cytometry; AID 588499; inhibition, % at 10 µM; further: plate controls were buffer without enzyme for full effect and enzyme alone for no effect
* = called active by the depositor; i = inactive; ? = inconclusive; / = not tested or not shown; ! = not confirmed by another sample. An excerpt weighted towards active compounds, which were near 3.7% of everything screened. Unless noted, no stated cut-off is given here; in the data, active means inhibition above about 30%; inconclusive means no clear call, values can overlap the other calls; inactive means below that.

SMILES	Anthrax LF inh2	MazF activator	BoNT F protease	Bead autofluor	BoNT A protease
CCn1c(CN2CCN(C(=O)c3ccco3)CC2)nc2c1c(=O)n(C)c(=O)n2C	0.8	5.6	5.2	21356*	?
CCSc1ccccc1C(=O)N1CCN(Cc2ccc3c(c2)OCO3)CC1	-8.6	3.0	-0.2	22336*	3.2
CCN1/C(=C2\OC(=S)N(C)C2=O)Sc2ccccc21	2.5	6.9	8.1	4639	-0.4
CCCN1C(=O)CC(Sc2ncccc2C(=O)O)C1=O (stereo unspecified)	2.4	5.5	6.5	4775	-0.7
CCn1c(Cc2ccccc2)nnc1SCC(=O)Nc1ccc2c(c1)OCCO2	-15.6	6.3	18.8	17692*	?
CCOC(=O)C(=O)N(C)c1c(CC)nc2c(OCc3ccccc3)cccn12	-2.1	/	0.8	3774	-0.1
Cc1ccc(NC(=O)/C(=C\c2ccco2)NC(=O)c2ccco2)cc1	14.4	15.9	-1.4	3098	0.1
Cc1ccccc1OCc1nnc(SCC(=O)Nc2ccc3c(c2)OCO3)n1C	2.9	5.4	7.1	8622	2.3
COc1ccc(CCNC(=O)c2ccc3c(c2)SC2=NS(=O)(=O)CCN23)cc1	5.3	9.1	5.5	4404	-0.5
CCC(CC)NC(=O)COC(=O)c1ccc(OCC(=O)Nc2ccccc2OC)c(OC)c1	-1.7	0.1	6.8	21089*	?
Cc1cccc(C)c1OCCCCc1c(C)n[nH]c1C	-7.8	-11.0	-5.4	22821*	0.5
O=C(CSc1ncnc2c1oc1ccccc12)Nc1ccc2c(c1)OCCO2	-2.4	5.8	-4.5	17420*	-3.6
CCN(CC)CCCN(C(=O)c1ccc(OC)cc1)c1nc(-c2ccc(OC)cc2)cs1	4.1	29.6	-22.0	4034	-5.9
CCn1c(CCNC(=O)c2cccs2)nnc1SCC(=O)Nc1ccc(Cl)cc1	-3.9	-1.2	4.0	22204*	?
CCOC(=O)C(=O)NCC(c1cccs1)S(=O)(=O)c1ccc(F)cc1 (stereo unspecified)	0.7	-0.8	?	5313	2.4
COC(=O)[C@@H](NC(=O)Nc1ccc2c(c1)OCCO2)C(C)C	-1.5	0.2	-4.6	2544	-0.1
COCCNCc1ccccc1	0.1	0.1	-3.8	24425*	-2.7
Clc1ccc(CSc2nnc(-c3ccncc3)s2)cc1	5.8	-3.3	-2.8	5659	-0.7
COc1ccc(C2=NOC3(CC(=O)N(c4ccc5ccccc5c4)C3=O)C2)c(OC)c1 (stereo unspecified)	-2.2	-0.2	-6.9	17080*	?
COC(=O)c1ccc(/C=N/Nc2nc(-c3ccc(C)cc3)cs2)cc1	0.5	52.4*	2.7	2189	0.0
Cc1ccc(S(=O)(=O)N2CCC(=O)N([C@H](COCc3cccc(C)c3)C(C)C)CC2)cc1	4.2	/	-3.0	5455	-0.1
CCN(CC)S(=O)(=O)c1ccc(NC(=O)c2ccc(N(C)S(C)(=O)=O)cc2)cc1	-11.7	6.3	-44.3	4787	-0.5
COc1ccccc1CNC(=O)[C@@H]1CCCN1C(=O)C1CCN(S(=O)(=O)c2ccc(C)cc2)CC1	-1.9	-13.7	2.3	9144	-1.2
COc1ccc(C(NC(=O)C2CCN(Cc3ccc(Oc4ccccc4)cc3)CC2)c2ccccc2C)cn1 (stereo unspecified)	-4.4	/	-11.8	3611	-0.3
CCc1ccc(C(=O)c2oc3nc(C)cc(C)c3c2N)cc1	-5.0	2.5	-3.4	20259*	-2.6
SMILES	Anthrax LF inh2	MazF activator	BoNT F protease	Bead autofluor	BoNT A protease
O=C(NCc1ccco1)c1cc(-c2ccc3c(c2)OCO3)on1	-2.9	-1.8	-6.5	17176*	-4.3
Cc1cc(C)n2nc(-c3cnn(C)c3C(F)(F)F)c(Cl)c2n1	-4.6	5.9	0.4	9165	-0.6
O=C(OCn1nnc2ccccc2c1=O)c1ccc(F)c(S(=O)(=O)N2CCOCC2)c1	-4.0	-1.7	3.3	3968	-0.1
CCOC(=O)c1cccc(NC(=O)/C=C/c2cccc([N+](=O)[O-])c2)c1	-0.6	-1.6	2.5	19203*	0.5
O=C(COc1ccc(F)cc1F)N1CCCCCCC1	9.6	-2.2	-9.9	3613	0.5
COc1ccc(CC(=O)Nc2ccc3c(c2)OC2(CCCC2)O3)c(OC)c1	-0.3	46.1	-4.1	3555	0.5
CC(C)(C)NC(=O)C1CC(=O)OC1(C)C (stereo unspecified)	-0.2	2.7	-4.9	21395*	-3.9
CCOc1ccc2cc(C#N)c(SCC(=O)N3CCC(C)CC3)nc2c1	1.5	8.0	-2.3	23801*	-1.8
CC(NS(C)(=O)=O)C(c1cccs1)N1CCN(c2ccc(F)cc2)CC1 (stereo unspecified)	-0.2	-5.1	1.5	9747	0.9
COc1ccc(NC(=O)c2sc(=O)n(Cc3ccc(F)c(Cl)c3)c2C)cc1OC	-6.6	/	0.2	5481	0.3
CN(Cc1ccccc1)c1nc2c(c(=O)[nH]c(=O)n2C)n1Cc1ccccc1Cl	-3.8	8.7	-0.7	22859*	?
COCCNCc1ccc(C(C)C)cc1	1.5	3.7	-0.7	2497	-0.1
COCCNC(=O)c1nn2cccnc2c1Cl	-0.1	2.1	-1.7	19754*	0.8
CC(C)=NNc1nc(-c2ccccc2)cs1	-0.4	-5.3	-3.2	2266	1.3
O=C(Cc1cccc(NC(=O)C2CCCN(C(=O)C3CCCCC3)C2)c1)Nc1cccc(C(=O)N2CCOCC2)c1 (stereo unspecified)	-5.8	-2.6	1.7	3696	-0.3
CN1CCN(Cc2nc3ccccc3n2C)CC1	0.0	2.7	1.7	19606*	?
CNC(=O)CN(C)S(=O)(=O)c1ccc(F)cc1	-0.6	0.2	1.7	23131*	?
Cc1ccc(S(=O)c2ccc([N+](=O)[O-])c3nonc23)cc1 (stereo unspecified)	4.3	375.4*	0.4	2848	4.5
N#CCC(=O)Nc1ccc(C(=O)OCC(=O)N=c2sccn2Cc2ccccc2Cl)cc1	-4.4	-17.0	-9.7	?	6.5
CN(C)C(=O)CCc1ccc2c3c([nH]c2c1)[C@]1(CCC2CCCC2)[C@@H](C(=O)N2CCOCC2)C[C@H](CC(=O)NCCN2CCOCC2)C(=O)N1CC3	-7.0	3.6	-2.5	3794	-0.1
CC(C)=CCOc1ccc2c(C)c(CCC(=O)N3C[C@H]4C[C@@H](C3)c3cccc(=O)n3C4)c(=O)oc2c1C	5.8	/	6.8	5385	-0.3
O=C(O)c1ccccc1-c1c2cc(I)c(=O)c(I)c-2oc2c(I)c(O)c(I)cc12	32.9*	i	38.2*!	3911	64.3*
CC(NS(=O)(=O)c1ccc(Br)cc1F)[C@H](O)c1ccccc1 (stereo partly specified)	2.8	1.4	-4.5	3740	-0.2

From PubChem
